Reference: PubChem BioAssay AID1159580 (chemical genetic matrix, 2015)
The campaign covered roughly 5,500 compounds. About 2,000 (36%) were called active. Not shown: some 18% with an inconclusive outcome. Cut-off read from the data, not from the text of the source: active = normalized growth mostly below about 0.91 (no sharp cut-off); inconclusive = no clear call, values can overlap the other calls; inactive = mostly above about 0.92. Some of the results follow.

Test: chemical genetic growth profiling, strain panel (AID 1159580);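 note: tested at 20 µM; growth read once vehicle control cultures reached saturation at 30 °C; 1 = growth at the plate median or of vehicle wells; lower values mean less growth of the strain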
Conditions: growth OD

Measured: normalized growth

CCc1cccc(C)c1N(C(=O)CCl)C(C)COC (stereo unspecified)
inactive: S. cerevisiae deletion strains, locus YAL013W, strain DEP1, active compounds read low 1.01 | S. cerevisiae deletion strains, locus YBR021W, strain FUR4, active compounds read low 0.996 | S. cerevisiae deletion strains, locus YBR229C, strain ROT2, active compounds read low 1 | S. cerevisiae deletion strains, locus YCL029C, strain bik1, active compounds read low 1.02 | S. cerevisiae deletion strains, locus YDL035C, strain GPR1, active compounds read low 1.02 | S. cerevisiae deletion strains, locus YDL074C, strain BRE1, active compounds read low 1.02 | S. cerevisiae deletion strains, locus YDL101C, strain DUN1, active compounds read low 1.02 | S. cerevisiae deletion strains, locus YDL134C, strain PPH21, active compounds read low 1.01 | S. cerevisiae deletion strains, locus YDL185W, strain tfp1, active compounds read low 1.02 | S. cerevisiae deletion strains, locus YDL192W, strain arf1, active compounds read low 1.02 | S. cerevisiae deletion strains, locus YDR101C, strain arx1, active compounds read low 1.01 | S. cerevisiae deletion strains, locus YDR150W, strain NUM1, active compounds read low 1.01 | S. cerevisiae deletion strains, locus YDR162C, strain NBP2, active compounds read low 1.01 | S. cerevisiae deletion strains, locus YDR318W, strain mcm21, active compounds read low 1.01 | S. cerevisiae deletion strains, locus YDR388W, active compounds read low 1.01 | S. cerevisiae deletion strains, locus YDR502C, strain sam2, active compounds read low 1.02 | S. cerevisiae deletion strains, locus YEL061C, strain CIN8, active compounds read low 1.01 | S. cerevisiae deletion strains, locus YER110C, active compounds read low 1.02 | S. cerevisiae deletion strains, locus YER155C, strain BEM2, active compounds read low 1.01 | S. cerevisiae deletion strains, locus YER167W, strain BCK2, active compounds read low 1.02 | S. cerevisiae deletion strains, locus YGL078C, strain dbp3, active compounds read low 1.01 | S. cerevisiae deletion strains, locus YGL086W, strain mad1, active compounds read low 1.01 | S. cerevisiae deletion strains, locus YGL248W, strain PDE1, active compounds read low 1.01 | S. cerevisiae deletion strains, locus YGR078C, strain PAC10, active compounds read low 1.02 | S. cerevisiae deletion strains, locus YGR135W, strain pre9, active compounds read low 1.01 | S. cerevisiae deletion strains, locus YGR229C, strain SMI1, active compounds read low 1.03 | S. cerevisiae deletion strains, locus YGR252W, strain gcn5, active compounds read low 1.01 | S. cerevisiae deletion strains, locus YHR030C, strain SLT2, active compounds read low 1.01 | S. cerevisiae deletion strains, locus YHR079C, strain IRE1 (second series), active compounds read low 1.02 | S. cerevisiae deletion strains, locus YHR094C, strain hxt1, active compounds read low 1.02 | S. cerevisiae deletion strains, locus YHR129C, strain ARP1, active compounds read low 1.01 | S. cerevisiae deletion strains, locus YHR200W, strain rpn10, active compounds read low 1.02 | S. cerevisiae deletion strains, locus YIL066C, strain RNR3, active compounds read low 1.02 | S. cerevisiae deletion strains, locus YIL073C, strain SPO22, active compounds read low 1.05 | S. cerevisiae deletion strains, locus YIL125W, strain kgd1, active compounds read low 1.02 | S. cerevisiae deletion strains, locus YIR030C, strain dcg1, active compounds read low 1.02 | S. cerevisiae deletion strains, locus YJL095W, strain BCK1, active compounds read low 0.991 | S. cerevisiae deletion strains, locus YJL134W, strain LCB3, active compounds read low 1.02 | S. cerevisiae deletion strains, locus YJL168C, strain set2, active compounds read low 1.01 | S. cerevisiae deletion strains, locus YJL187C, strain SWE1 (second series), active compounds read low 1.01 | S. cerevisiae deletion strains, locus YJR043C, strain POL32, active compounds read low 1.02 | S. cerevisiae deletion strains, locus YJR075W, strain HOC1, active compounds read low 1.01 | S. cerevisiae deletion strains, locus YKL009W, strain mrt4, active compounds read low 1.03 | S. cerevisiae deletion strains, locus YKL068W, active compounds read low 1.01 | S. cerevisiae deletion strains, locus YKL085W, strain MDH1 (second series), active compounds read low 1.02 | S. cerevisiae deletion strains, locus YKL085W, strain MDH1, active compounds read low 1.02 | S. cerevisiae deletion strains, locus YKL190W, strain CNB1, active compounds read low 1.02 | S. cerevisiae deletion strains, locus YKR001C, strain vps1, active compounds read low 1.03 | S. cerevisiae deletion strains, locus YLR039C, strain RIC1, active compounds read low 0.993 | S. cerevisiae deletion strains, locus YLR058C, strain SHM2, active compounds read low 1.01 | S. cerevisiae deletion strains, locus YLR102C, strain apc9, active compounds read low 1.02 | S. cerevisiae deletion strains, locus YLR262C, strain YPT6, active compounds read low 1.03 | S. cerevisiae deletion strains, locus YLR268W, strain sec22, active compounds read low 1.01 | S. cerevisiae deletion strains, locus YLR330W, strain CHS5, active compounds read low 1.01 | S. cerevisiae deletion strains, locus YLR342W, strain FKS1 (second series), active compounds read low 1.04 | S. cerevisiae deletion strains, locus YLR371W, strain rom2, active compounds read low 1.02 | S. cerevisiae deletion strains, locus YLR418C, strain cdc73, active compounds read low 1.01 | S. cerevisiae deletion strains, locus YML016C, strain PPZ1, active compounds read low 1.01 | S. cerevisiae deletion strains, locus YML032C, strain rad52, active compounds read low 0.992 | S. cerevisiae deletion strains, locus YML124C, strain tub3, active compounds read low 1.02 | S. cerevisiae deletion strains, locus YMR078C, strain ctf18, active compounds read low 1.02 | S. cerevisiae deletion strains, locus YMR223W, strain ubp8, active compounds read low 1.02 | S. cerevisiae deletion strains, locus YMR263W, strain SAP30, active compounds read low 1 | S. cerevisiae deletion strains, locus YMR307W, strain GAS1, active compounds read low 1 | S. cerevisiae deletion strains, locus YNL067W, strain RPL9B, active compounds read low 1.01 | S. cerevisiae deletion strains, locus YNL128W, strain TEP1, active compounds read low 1.01 | S. cerevisiae deletion strains, locus YNL153C, strain GIM3, active compounds read low 1.01 | S. cerevisiae deletion strains, locus YNL233W, strain BNI4, active compounds read low 1.01 | S. cerevisiae deletion strains, locus YNL250W, strain rad50, active compounds read low 1.01 | S. cerevisiae deletion strains, locus YNL271C, strain bni1, active compounds read low 1.03 | S. cerevisiae deletion strains, locus YNL298W, strain CLA4, active compounds read low 1.02 | S. cerevisiae deletion strains, locus YNL307C, strain MCK1, active compounds read low 1.02 | S. cerevisiae deletion strains, locus YNL322C, strain KRE1, active compounds read low 1.01 | S. cerevisiae deletion strains, locus YNR052C, strain pop2, active compounds read low 1.02 | S. cerevisiae deletion strains, locus YOL006C, strain TOP1, active compounds read low 1.03 | S. cerevisiae deletion strains, locus YOL012C, strain htz1 0.819 | S. cerevisiae deletion strains, locus YOL147C, strain pex11, active compounds read low 1.02 | S. cerevisiae deletion strains, locus YOR061W, strain CKA2, active compounds read low 1.01 | S. cerevisiae deletion strains, locus YOR069W, strain VPS5, active compounds read low 1.01 | S. cerevisiae deletion strains, locus YOR136W, strain idh2, active compounds read low 1.01 | S. cerevisiae deletion strains, locus YOR144C, strain elg1, active compounds read low 1.02 | S. cerevisiae deletion strains, locus YOR184W, strain ser1, active compounds read low 1.03 | S. cerevisiae deletion strains, locus YOR316C, strain cot1, active compounds read low 1.02 | S. cerevisiae deletion strains, locus YPL055C, strain LGE1, active compounds read low 1.03 | S. cerevisiae deletion strains, locus YPL241C, strain CIN2, active compounds read low 1.02 | S. cerevisiae deletion strains, locus YPR119W, strain clb2, active compounds read low 1.01 | S. cerevisiae deletion strains, locus YPR141C, strain kar3, active compounds read low 1.02 | S. cerevisiae deletion strains, locus YPR163C, strain tif3, active compounds read low 1.02 | S. cerevisiae deletion strains, locus YPR167C, strain met16, active compounds read low 1.02 | S. cerevisiae deletion strains, strain wtn01, active compounds read low 1.02 | S. cerevisiae strains, strain wild type, active compounds read low 1
